# Measurements as given in PubChem BioAssay.
# A number with no mark means an inactive call. For some assays here: Results with a measured potency or affinity are listed apart. Active and inactive are the calls of the source. Unless noted, how the calls were made is not given here.
# Experiments:
# [1] = antimalarial activity against Dd2 strain (AID 2302;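 active means growth inhibition above 50% at the single 2 µM test dose, taken to imply half-maximal potency below 2 µM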;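 further: 0% = DMSO untreated growth and 100% = chloroquine plus artemisinin killed control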); details: P. falciparum Dd2 in RBCs, LDH growth readout, 72 h; at 2 µM; active compounds read high
# [2] = human hepatoma cell viability loss – ATP luminescence, cytotoxicity control for P. falciparum antimalarial project, primary screen (AID 2303;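 active means inhibition above 50%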;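 further: 0% = DMSO wells and 100% = digitonin-killed cells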); details: HepG2 viability, 24-48 h, at 10 µM, active compounds read high
# [3] = target: L-lactate dehydrogenase (Plasmodium falciparum (isolate CDC / Honduras)) (UniProt Q27743); experiment: PfLDH activity inhibition – cell lysate, 3D7 strain, counter-screen for P. falciparum growth inhibition project (AID 2304);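 further: 0% = vehicle and 100% = reference inhibitor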; details: P. falciparum 3D7 crude extract, LDH APAD/NBT absorbance; at 2 µM; active compounds read high
# Sequence of L-lactate dehydrogenase (Plasmodium falciparum (isolate CDC / Honduras)) (Q27743 whole entry, looked up): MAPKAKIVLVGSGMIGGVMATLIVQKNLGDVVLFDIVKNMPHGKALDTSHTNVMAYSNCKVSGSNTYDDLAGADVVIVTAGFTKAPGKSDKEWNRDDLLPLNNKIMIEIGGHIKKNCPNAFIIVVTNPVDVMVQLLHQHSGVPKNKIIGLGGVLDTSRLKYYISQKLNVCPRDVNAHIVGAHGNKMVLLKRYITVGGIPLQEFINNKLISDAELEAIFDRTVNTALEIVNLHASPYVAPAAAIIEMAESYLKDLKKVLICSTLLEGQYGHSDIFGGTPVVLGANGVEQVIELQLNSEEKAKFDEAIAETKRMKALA
# [4] = inhibition of 3D7 malaria parasite growth – strain 3D7 (AID 2306);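 further: 0% = DMSO wells and 100% = chloroquine plus artemisinin control wells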; details: P. falciparum 3D7 erythrocytic growth, LDH absorbance, 72 h; at 2 µM; active compounds read high
# [5] = target: Calcium-dependent protein kinase 1 (Plasmodium falciparum (isolate 3D7)) (UniProt P62344); experiment: PfCDPK1 kinase inhibitors, biochemical, TCAMS library (AID 1159585; cut-off not given, nearly all actives have IC50 up to about 0.98 µM;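 further: inhibitors leave more ATP so luminescence rises with inhibition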); details: recombinant PfCDPK1, Kinase-Glo ATP depletion luminescence
# Sequence of Calcium-dependent protein kinase 1 (Plasmodium falciparum (isolate 3D7)) (P62344 whole entry, looked up): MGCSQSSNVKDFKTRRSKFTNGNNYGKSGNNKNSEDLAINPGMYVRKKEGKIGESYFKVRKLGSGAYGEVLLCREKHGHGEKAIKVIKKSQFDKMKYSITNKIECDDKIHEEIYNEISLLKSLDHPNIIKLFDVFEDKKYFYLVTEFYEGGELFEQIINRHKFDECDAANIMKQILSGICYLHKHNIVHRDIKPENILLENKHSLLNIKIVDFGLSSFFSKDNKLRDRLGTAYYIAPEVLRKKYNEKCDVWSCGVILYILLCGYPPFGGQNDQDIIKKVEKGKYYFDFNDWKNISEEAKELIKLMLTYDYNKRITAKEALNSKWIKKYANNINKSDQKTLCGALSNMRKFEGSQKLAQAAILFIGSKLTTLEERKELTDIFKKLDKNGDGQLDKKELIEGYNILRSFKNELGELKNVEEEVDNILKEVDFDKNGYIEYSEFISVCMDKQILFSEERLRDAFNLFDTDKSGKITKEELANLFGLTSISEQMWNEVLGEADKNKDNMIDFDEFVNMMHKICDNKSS
# [6] = target: Plasmodium falciparum protein kinase 6 (PK6, PF3D7_1337100) (UniProt Q8IDW1); experiment: PfPK6 kinase inhibitors, biochemical, TCAMS library (AID 1159586); details: recombinant PfPK6, Kinase-Glo ATP depletion luminescence
# Sequence of Plasmodium falciparum protein kinase 6 (PK6, PF3D7_1337100) (Q8IDW1 1-305): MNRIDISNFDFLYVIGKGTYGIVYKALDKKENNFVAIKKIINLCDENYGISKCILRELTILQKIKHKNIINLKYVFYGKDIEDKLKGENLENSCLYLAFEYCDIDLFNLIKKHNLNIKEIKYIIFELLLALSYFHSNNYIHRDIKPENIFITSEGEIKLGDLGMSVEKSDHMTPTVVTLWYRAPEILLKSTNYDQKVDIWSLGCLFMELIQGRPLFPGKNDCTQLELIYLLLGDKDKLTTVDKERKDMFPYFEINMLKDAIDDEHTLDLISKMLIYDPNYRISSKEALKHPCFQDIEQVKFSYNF
# [7] = target: Protein kinase 7 (PK7), Plasmodium falciparum 3D7 (PF3D7_0213400) (UniProt Q7YTF7); experiment: inhibition of Plasmodium PK7 catalytic activity – biochemical, TCAMS antimalarial set, Kinase-Glo luminescence (AID 1159587); details: recombinant PfPK7, Kinase-Glo ATP depletion luminescence
# Sequence of Protein kinase 7 (PK7), Plasmodium falciparum 3D7 (PF3D7_0213400) (Q7YTF7 1-343): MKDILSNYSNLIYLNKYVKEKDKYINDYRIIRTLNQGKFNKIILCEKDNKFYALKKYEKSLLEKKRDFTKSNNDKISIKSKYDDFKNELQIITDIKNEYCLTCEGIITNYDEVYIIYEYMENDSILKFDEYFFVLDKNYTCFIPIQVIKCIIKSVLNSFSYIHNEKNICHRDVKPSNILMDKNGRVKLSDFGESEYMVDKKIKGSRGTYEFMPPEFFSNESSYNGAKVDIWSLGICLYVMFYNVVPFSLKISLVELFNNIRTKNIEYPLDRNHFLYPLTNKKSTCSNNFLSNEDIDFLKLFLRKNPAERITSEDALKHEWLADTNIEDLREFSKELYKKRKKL
# [8] = target: Calcium-dependent protein kinase 4 (Plasmodium falciparum (isolate 3D7)) (UniProt Q8IBS5); experiment: PfCDPK4 kinase inhibitors, biochemical, TCAMS library (AID 1159588; cut-off not given, nearly all actives have IC50 up to about 0.91 µM); details: recombinant PfCDPK4, Kinase-Glo ATP depletion luminescence
# Sequence of Calcium-dependent protein kinase 4 (Plasmodium falciparum (isolate 3D7)) (Q8IBS5 whole entry, looked up): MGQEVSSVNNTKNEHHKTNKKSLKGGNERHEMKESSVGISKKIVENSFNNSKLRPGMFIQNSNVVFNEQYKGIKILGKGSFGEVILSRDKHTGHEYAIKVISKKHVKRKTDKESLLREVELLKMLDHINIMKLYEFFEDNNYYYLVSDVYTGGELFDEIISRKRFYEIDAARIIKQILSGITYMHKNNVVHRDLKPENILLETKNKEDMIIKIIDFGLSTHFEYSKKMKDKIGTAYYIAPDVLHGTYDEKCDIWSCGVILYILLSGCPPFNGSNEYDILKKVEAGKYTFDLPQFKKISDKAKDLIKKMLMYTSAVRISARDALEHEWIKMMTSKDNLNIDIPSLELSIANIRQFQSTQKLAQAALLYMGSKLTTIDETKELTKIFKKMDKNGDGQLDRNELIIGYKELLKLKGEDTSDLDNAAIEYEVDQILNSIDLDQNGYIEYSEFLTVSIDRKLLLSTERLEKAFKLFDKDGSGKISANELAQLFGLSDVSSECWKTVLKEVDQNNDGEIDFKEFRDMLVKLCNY
SMILES,growth inhibition [1],inhibition [2],inhibition [3] [%],growth inhibition [4],outcome [5],outcome [6],outcome [7],outcome [8]
COc1ccc(C(=O)[C@H]2C[C@@H]2CN(C)CC(O)c2cc(C)c(OC)cc2C)cc1 (stereo not given in full),77% (active),8%,-3,90% (active),inactive,inactive,inactive,inactive
NC1CCN(Cc2cccc(-c3ccc(-c4nc5ccccc5[nH]4)s3)c2)C1 (stereo not given),62% (active),36%,-1,100% (active),inactive,inactive,inactive,inactive
O=S(=O)(Nc1cccc(CCN2CCCCC2CCN2CCCC2)c1)c1ccc(Oc2ccccc2)cc1 (stereo not given),1%,52% (active),-2,94% (active),inactive,inactive,inactive,inactive
COc1ccc(-n2c(=O)c3c(n4c(SC(C)C)nnc24)-c2ccccc2CC32CCCCC2)cc1,15%,-3%,-1,99% (active),inactive,inactive,inactive,inactive
NC(=O)c1cc2nc(Nc3ccc(F)cc3)nc(Nc3ccc(S(N)(=O)=O)cc3)c2[nH]1,99% (active),2%,4,101% (active),inactive,inactive,inactive,inactive
COc1ccccc1NC(=O)Nc1cccc(-c2cccc(-c3nc4ccc(C(F)(F)F)cc4[nH]3)c2)c1,97% (active),21%,5,101% (active),inactive,inactive,inactive,inactive
Cc1[nH]c2ccc(-c3ccc(OC(F)(F)F)cc3)cc2c(=O)c1C#N,97% (active),-5%,-9,98% (active),inactive,inactive,inactive,inactive
Cc1nc(-c2cccc(C(=O)Nc3cnc4ccccc4c3)c2)no1,12%,15%,-10,85% (active),inactive,inactive,inactive,inactive
CCOc1cc(C)ccc1C1CCN(CCN2CCC(CNC(=O)c3ccc(-c4ccc(C(F)(F)F)cc4)cc3)CC2)CC1,89% (active),53% (active),-2,98% (active),inactive,inactive,inactive,inactive
COCCCN=C(N)c1ccc(NC(=O)c2ccc(C(=O)Nc3ccc(C(N)=NCCCOC)cc3)cc2)cc1,99% (active),33%,-2,100% (active),inactive,inactive,inactive,inactive
CN1CCC(NCc2ccc(-c3cccc(S(=O)(=O)NCCc4ccccn4)c3)cc2)CC1,-8%,42%,-1,84% (active),inactive,inactive,inactive,inactive
COc1ccc2nccc([C@@H](O)CN3CCC(NC(=O)c4ccc5nc(-n6cccc6)sc5c4)CC3)c2c1,40%,26%,-2,90% (active),inactive,inactive,inactive,inactive
O=c1cc(NCCCCNCc2cccc(Cl)c2)[nH]c2ccccc12,41%,2%,-3,98% (active),inactive,inactive,inactive,inactive
CCN(CCCN1CCCCC1)c1cc(C)nc(Nc2cccc(OC(F)(F)F)c2)n1,99% (active),32%,-2,102% (active),inactive,inactive,inactive,inactive
Cc1nnc(NC(=O)c2cn(-c3ccccc3)nc2-c2ccccc2C)o1,87% (active),37%,1,93% (active),inactive,inactive,inactive,inactive
CCOc1ccc2c(NN=Cc3ccc(OC)c(OC)c3)cc(C)nc2c1,58% (active),22%,2,100% (active),inactive,inactive,inactive,inactive
O=C(NCCCCN1CCC(c2cccc3ccccc23)CC1)c1ccc(-c2ccc(C(F)(F)F)cn2)cc1,36%,31%,0,91% (active),inactive,inactive,inactive,inactive
Cc1ccccc1C(O)CNc1ccnc(Nc2cccc(C#N)c2)n1 (stereo not given),12%,22%,0,94% (active),inactive,inactive,inactive,inactive
COc1ccc2nccc(NN=Cc3ccncc3)c2c1,95% (active),4%,-3,99% (active),inactive,inactive,inactive,inactive
CN1CCCC1CCNc1ncc2c(-c3ccc(NC(=O)Nc4cc(C(F)(F)F)ccc4F)cc3)nn(C)c2n1 (stereo not given),72% (active),74% (active),0,96% (active),inactive,inactive,inactive,inactive

SMILES,growth inhibition [1],inhibition [2],inhibition [3] [%],growth inhibition [4],outcome [5],outcome [6],outcome [7],outcome [8]
CCC(C)NC(=O)CN1CN(c2ccccc2)C2(CCN(C(=O)c3ccc(-c4ccccc4)cc3)CC2)C1=O (stereo not given),100% (active),-1%,-2,100% (active),inactive,inactive,inactive,inactive
CCOC(=O)C1=C(C)NC2=C(C(=O)CCC2)C1c1cn(Cc2ccc(Cl)cc2Cl)nc1-c1ccccc1 (stereo not given),96% (active),-5%,-2,100% (active),inactive,inactive,inactive,inactive
COc1cccc(-c2ccc(C(=O)NCC3CCCN(Cc4cccc(C(F)(F)F)c4)C3)s2)c1 (stereo not given),18%,10%,0,85% (active),inactive,inactive,inactive,inactive
CC(C)c1ccc(NC(=O)c2ccc(CN3CCCN(Cc4cccc(Cl)c4)CC3)cc2)cc1,12%,45%,5,90% (active),inactive,inactive,inactive,inactive
CCN(CCCN1CCCCC1)c1cc(C)nc(Nc2ccc(C)c(C)c2)n1,60% (active),30%,-3,101% (active),inactive,inactive,inactive,inactive
Cc1cccc2[nH]c(-c3cccc(-c4cccc(NC(=O)CC5NC(=O)c6ccccc65)c4)c3)nc12 (stereo not given),49%,8%,-1,92% (active),inactive,inactive,inactive,inactive
Cc1nc(N=C(N)N)nc2ccc(C(C)(C)C)cc12,91% (active),4%,-1,96% (active),inactive,inactive,inactive,inactive
COc1ccc(CNC2CCN(C)CC2)cc1-c1ccc(S(=O)(=O)NCCc2ccccn2)c(C)c1,91% (active),7%,-2,96% (active),inactive,inactive,inactive,inactive
Fc1ccc(OC2CN(c3nccc(NCc4ccccc4Cl)n3)C2)cc1,99% (active),-2%,6,98% (active),inactive,inactive,inactive,inactive
Cc1ccc(Nc2nc(C)cc(NC3CCN(C)CC3)n2)cc1,21%,14%,2,100% (active),inactive,inactive,inactive,inactive
CC(C)CC(=O)N1CCNC[C@@H]1C(=O)NCc1ccc(Cl)c(Cl)c1,16%,-3%,-3,99% (active),inactive,inactive,inactive,inactive
COc1ccc(CNCc2ccsc2)cc1-c1ccc(S(=O)(=O)NCCN2CCCC2)c(C)c1,43%,49%,-1,85% (active),inactive,inactive,inactive,inactive
O=C(/C=C/c1ccccc1O)NCCCCCN1CCC(c2c[nH]c3ccccc23)CC1,1%,7%,-5,95% (active),inactive,inactive,inactive,inactive
CN(Cc1cccc(O)c1)C1CCN(c2cc(NC(=O)c3ccc(F)cc3)ccn2)C1 (stereo not given),6%,5%,5,91% (active),inactive,inactive,inactive,inactive
COCCNCc1cccc(-c2ccc3nccc(Nc4cc(O)ccc4C)c3c2)c1,92% (active),-1%,4,101% (active),inactive,inactive,inactive,inactive
CCNc1cc(C(=O)N[C@@H](Cc2ccccc2)[C@H](O)CNCCC(C)(C)C)c(F)c(N2CCCCS2(=O)=O)c1,93% (active),2%,2,98% (active),inactive,inactive,inactive,inactive
Cc1ccc(NC(=O)c2ccc(-c3cc4cc(Cl)c(Cl)cc4[nH]3)cc2)cc1OCCN1CCCC1,90% (active),7%,-6,101% (active),inactive,inactive,inactive,inactive
CCOC(=O)c1cn(CC)c2cc(N(C)CCc3ccc(OC)c(OC)c3)c(F)cc2c1=O,96% (active),9%,4,92% (active),inactive,inactive,inactive,inactive
COc1ccc(CCCN2C(=O)C(c3ccccc3)(c3ccccc3)N=C2N)cc1,76% (active),21%,5,94% (active),inactive,inactive,inactive,inactive
Cc1cccc2[nH]c(-c3ccc(-c4cccc(NC(=O)NCc5cccc(F)c5)c4)s3)nc12,8%,24%,-2,88% (active),inactive,inactive,inactive,inactive
